This excerpt belongs to a sample that is enriched for hits.
Artemis endo inh = Artemis (human) endonuclease inhibition; Q96SD1; recombinant Artemis, quenched FAM hairpin cleavage fluorescence; inhibition, % at 10 µM; 30,000 compounds, 0.78% hits; AID 686954;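 active = at 10 µM dose, at least 30% inhibition, measured as corrected fluorescence normalized to stimulator and neutral control wells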
Active calls of the source: *.

SMILES	Artemis endo inh
COc1ccc(-c2nn(-c3ccccc3)cc2CO)cc1	3.7
O=c1c2c3c(sc2nc2sc(CN4CCOCC4)cn12)CCCC3	0.0
Cc1cc(NC(=O)CSc2nnnn2C)n(-c2ccccc2)n1	4.2
Cc1cc(C)n(-c2nc(NCCCO)c3c4c(sc3n2)CCCC4)n1	32.8*
CCOc1ccc2nc(NC(=O)C3CCCN(S(=O)(=O)c4cccs4)C3)sc2c1 (stereo not given)	34.3*
O=C(NNC(=O)c1cc(O)c(O)c(O)c1)NC1CCCCC1	31.5*
CCCCOc1cccc(C(=O)Nc2ccc(N3CCN(CC)CC3)cc2)c1	4.5
N=c1c2c3c(sc2ncn1CCCO)CCCC3	-3.2
COc1ccc(C2NC(=O)NC3=C2CCc2ccccc23)cc1 (stereo not given)	43.8*
CCOc1cccc(C(=O)NC(=S)Nc2ccc(N3CCCC3)cc2)c1	42.9*
Cc1cccc(-n2c(CCCN3C(=O)c4ccccc4C3=O)nc3ccccc3c2=O)n1	-10.8
Cc1c(NS(=O)(=O)c2ccc3c(c2)c(=O)n(C)c(=O)n3C)c(=O)n(-c2ccccc2)n1C	3.1
Cc1cccc(C(=O)NC(=S)Nc2ccc(S(=O)(=O)N3CCCCC3)cc2)c1	3.7
O=C(c1ccccc1)c1nn(-c2ccccc2)c(=O)cc1C(F)(F)F	-3.9
CC(C)C(=O)Nc1ccc(N2CCCC2)cc1	8.4
Cn1c(=O)[nH]c(=O)c2[nH]c(N(Cc3ccccc3)Cc3ccccc3)nc21	12.9
CCCC1(C(=O)OCC)NC(c2ccc(OC)cc2OC)C2C(=O)N(c3ccc4c(c3)OCCO4)C(=O)C21 (stereo not given)	4.5
CC(C)(C)Nc1nc(NN)nc(NC(C)(C)C)n1	42.9*
CCOC(=O)c1cnc2sc3c(n2c1=O)CCCC3	-7.6
CC(C)(C)NC(=O)c1ccccc1-c1nc(-c2ccccc2Cl)no1	-7.5
S=c1[nH]cc(-c2ccccc2)n1-c1ccccc1	0.3
CC(=O)C(Sc1nc(NC(C)(C)C)nc(N(C)C)n1)C(C)=O	7.3
O=C(NNC(=O)C(c1ccccc1)c1ccccc1)c1cccs1	2.9
O=C(COc1cccc2ccccc12)NNC(=O)c1cccs1	3.5
Clc1ccc(-n2cccc2/C=N/n2cnnc2)cc1	-1.9
SMILES	Artemis endo inh
CCOC(=O)c1cc(C)n(-c2ccc(OC)c(OC)c2)c1C	-0.1
CCn1c(NN)nc2sc3c(c2c1=O)CCC3	0.6
COC(=O)c1ccc(NC(=O)c2cn(-c3ccccc3)nc2-c2ccncc2)cc1	7.2
Cc1oc2c(c1C(=O)c1ccccc1)C(=O)C(=O)c1ccccc1-2	59.3*
O=C(NC1CCCCCCC1)c1ccccc1O	-0.1
CCOC(=O)Nc1nnc(-c2ccc(OC)c(OC)c2)s1	2.9
Cc1cc(S(=O)(=O)Nc2nc(CN3CCOCC3)nc3sc4c(c23)CCCC4)ccc1F	-6.4
CNC(=O)CC(=O)Nc1ccccc1C(=O)O	-4.9
CC(C)(C)N1C(=O)c2ccc(C(=O)NCc3ccco3)cc2C1=O	6.0
COCc1cc(=O)n2[nH]c(-c3ccsc3-n3c(C)ccc3C)cc2n1	23.7
CCOc1ccc2nc(NC(=O)C(CCSC)NS(=O)(=O)c3cccs3)sc2c1 (stereo not given)	-0.6
Cc1ccnc(NC(=O)c2ccc(N3C(=O)CCC3=O)cc2)c1	-13.3
CCOc1cc(CO)cc(Br)c1OCC(=O)O	9.0
COc1ccc(-c2nn(-c3ccccc3)cc2C(=O)Nc2nccs2)cc1	47.3*
Cc1ccc(C(C(=O)NCc2ccco2)N(CCc2ccccc2)C(=O)Cn2nnc3ccccc32)o1 (stereo not given)	4.4

Source: PubChem BioAssay (Sanford-Burnham Center for Chemical Genomics)
